Measured values published in PubChem BioAssay.
Active and inactive are the calls of the source.

Assays:
[1] = A549 cell viability effects, profiling panel, calcein-AM fluorescence, 48 h, basal (AID 1162); conditions: higher = more signal
[2] = adipocyte viability effects, profiling panel, cell-based, 3T3-L1 adipocytes, calcein-AM fluorescence, 48 h, basal (AID 1163); conditions: 3T3-L1 adipocytes viability, higher = more signal
[3] = HepG2 cell viability effects, profiling panel, calcein-AM fluorescence, 48 h, basal (AID 1164); conditions: higher = more signal
[4] = MM1S cell viability effects, profiling panel, calcein-AM fluorescence, 48 h, basal (AID 1165); conditions: higher = more signal;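 further: viability of MM1S multiple myeloma cells under basal unstimulated conditions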
[5] = basal RPMI8226 viability, no added stimulus, profiling panel, cell-based, calcein-AM fluorescence, 48 h, PK04 Diversity Set (AID 1166); conditions: RPMI8226 myeloma viability, higher = more signal;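 further: cells grown under basal conditions without added stimulus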
[6] = basal HepG2 mitochondrial membrane potential changes, profiling panel, cell-based, JC-1 fluorescence, 24 h, 100 nL compound (AID 1167); conditions: higher = more signal
[7] = basal 3T3-L1 adipocyte mitochondrial potential changes, profiling panel, cell-based, JC-1 fluorescence, 3T3-L1 adipocytes, 24 h, 100 nL compound (AID 1168); conditions: JC-1 mitochondrial fluorescence, higher = more signal, called active from +8 up or from −8 down
[8] = basal RPMI8226 mitochondrial membrane potential changes, profiling panel, cell-based, JC-1 fluorescence, 24 h, 100 nL compound (AID 1169); conditions: RPMI8226 myeloma, JC-1 mitochondrial potential fluorescence, higher = more signal
[9] = basal MM1S mitochondrial membrane potential changes, profiling panel, cell-based, JC-1 fluorescence, 24 h, 100 nL compound (AID 1170); conditions: higher = more signal
[10] = A549 lung cancer cell viability effects, profiling panel, resazurin fluorescence, 24 h, PK04 Diversity Set (AID 1171); conditions: higher = more signal, called active from +8 up or from −8 down
Further: test concentration not given here.

Structure (SMILES) | z-score [1] | z-score [2] | z-score [3] | z-score [4] | z-score [5] | z-score [6] | z-score [7] | z-score [8] | z-score [9] | z-score [10]
CCOC(=O)C1=CCC(c2ccccc2)N(S(=O)(=O)CC[Si](C)(C)C)C1 (stereo not given) | -0.557 | -0.047 | 0.413 | -1.76 | 0.582 | 4.48 | -0.0119 (inactive) | -0.119 | -1.66 | 0.866 (inactive)
O=C1c2ccccc2[C@](Cc2ccccc2I)(C(=O)NC2CC2)[C@H](c2ccc(CO)cc2)N1C1CCCCC1 | 0.818 | 0.835 | 0.677 | -1.02 | -1.98 | 2.11 | 0.252 (inactive) | -0.482 | -0.299 | 0.91 (inactive)
C=C(COC)/C(=C/C[C@H](OC(=O)c1ccncc1)c1ccc(OCCO)cc1)c1cnc2ccccc2c1 | 1.54 | 0.317 | -0.303 | -1.98 | 0.0703 | -0.232 | -0.472 (inactive) | 0.147 | -0.799 | 0.67 (inactive)
NCCCCCNC(=O)[C@@H]1C[C@@H]2C(=O)N[C@@H](Cc3ccccc3)C(=O)N2[C@@H]1c1cccc(OCCO)c1 | -0.349 | 0.512 | -0.442 | 0.143 | -0.371 | -1.04 | -0.684 (inactive) | -0.0752 | 0.894 | -0.403 (inactive)
C=CCNC(=O)[C@H]1[C@@H]2C(=O)O[C@@H](c3ccccc3)[C@@H](c3ccccc3)N2[C@@H](c2ccc(OCCO)cc2)[C@]12C(=O)N(C(=O)OCCOC)c1ccccc12 | 0.111 | 1.47 | -0.109 | -0.472 | -2.66 | 1.34 | 0.131 (inactive) | -0.562 | 0.465 | -0.918 (inactive)
C=CCN1C(=O)[C@@]2(O[C@@H](CCO)[C@H]([Si](C)(C)c3ccc(OC)cc3)[C@H]2C)c2cc(NC(=O)c3ccc(OC)cc3)ccc21 | -0.52 | -0.196 | -4.47 | -2.73 | -4.36 | -1.69 | 1.58 (inactive) | -1.02 | -1.97 | -2.27 (inactive)
O=C1OCC=C[C@H]2OC34C=CCN(c5ccc6ccccc6c5)C(=O)[C@H]3N(CCCCCCO)C(=O)[C@@H]4[C@@H]12 (stereo not given in full) | 0.429 | -0.358 | 0.878 | 1.38 | -0.0053 | 0.631 | 0.613 (inactive) | -0.979 | 0.469 | 0.61 (inactive)
CN(C)CCCNC(=O)[C@@]1(c2ccc([N+](=O)[O-])cc2)CC(=O)N(C2CCCCC2)[C@@H]1c1ccc(CO)cc1I | -4.33 | 0.184 | -5.13 | -3.86 | -4.36 | -3.14 | 0.499 (inactive) | -0.952 | -2.31 | -6.55 (inactive)
CC(C)(C)OC(=O)CC[C@@]12N=C(c3ccc(OCCCO)cc3)O[C@@H]1c1ccccc1N(CCS(=O)(=O)c1ccccc1)C2=O | 2.14 | 0.828 | 0.116 | -1.6 | -0.72 | 0.741 | 3.28 (inactive) | -0.814 | -1.13 | -1.91 (inactive)
COCCOC(=O)N1C(=O)[C@@]2(c3cc(C#Cc4ccc(OC)cc4)ccc31)[C@H](c1ccccc1OCCO)N1[C@H](c3ccccc3)[C@H](c3ccccc3)OC(=O)[C@H]1[C@@H]2C(=O)N1CCN(c2ncccn2)CC1 | 0.204 | -0.226 | 0.348 | -0.653 | 0.149 | 0.356 | 2.41 (inactive) | -0.72 | -1.37 | -0.692 (inactive)
CN1C(=O)C2C=CC(C(O)C3=C[C@H]4C[C@@H](C3)C4(C)C)N(Nc3ccccc3)C2C1=O (stereo not given in full) | -0.456 | -0.893 | -0.0728 | -2.52 | -0.724 | -1.75 | -0.209 (inactive) | -0.353 | -0.39 | 0.0383 (inactive)
CN1C(=O)C2C=CC(C(O)c3cccs3)N(Nc3ccccc3)C2C1=O (stereo not given) | -0.439 | -0.612 | -0.436 | -1.64 | -0.535 | -0.693 | -0.841 (inactive) | -0.0836 | -0.528 | -0.654 (inactive)
C=C(COC)/C(=C/C[C@@H](OC(C)=O)c1ccc(OCCO)cc1)c1cc(C(=O)OC)ccc1OC | -0.534 | -0.0502 | -0.0182 | -1.25 | -0.648 | 0.592 | -0.512 (inactive) | -0.729 | -0.723 | 0.916 (inactive)
COc1cc(OC)c(C(O)C2C=CC3C(=O)NC(=O)C3N2Nc2ccc(Cl)cc2Cl)cc1Br (stereo not given) | -1.52 | 0.0779 | -2.49 | -3.42 | -3.97 | -2.87 | -0.82 (inactive) | -1.09 | -1.27 | -2.56 (inactive)
C=CCNC(=O)[C@@H]1[C@H]2C(=O)O[C@H](c3ccccc3)[C@H](c3ccccc3)N2[C@H](c2ccc(OCCO)cc2)[C@@]12C(=O)Nc1ccc(C#CCCO)cc12 | -1.11 | 0.422 | 1.27 | -0.563 | 0.256 | 1.1 | 0.0466 (inactive) | -0.591 | -0.183 | 0.344 (inactive)
COC(=O)[C@@]1(Cc2ccc(OC)cc2)[C@H]2c3cc(C(=O)N(C)C)n(Cc4cccc5ccccc45)c3C[C@H]2CN1C(=O)c1ccccc1 | -1.62 | 1.26 | -0.0664 | -0.623 | -2.08 | 3.37 | -0.669 (inactive) | -0.127 | -1.41 | -1.92 (inactive)
COC(=O)c1c(CC[C@@H](CO)NC(=O)N[C@@H](C)Cn2cc(C3(O)CCCCC3)nn2)oc(C(C)=O)c1C(=O)OC | 0.0154 | 0.93 | -0.0256 | 0.0508 | -1.82 | -0.637 | 1.17 (inactive) | -0.44 | 0.414 | -1.04 (inactive)
CC1(C)[C@@H]2CC(C(O)C3C=CC4C(=O)N(c5ccccc5)C(=O)C4N3Nc3ccccc3)=C[C@H]1C2 (stereo not given in full) | -1.66 | -1.16 | -1.16 | -0.528 | -0.209 | -1.79 | -1.46 (inactive) | 0.263 | -0.527 | -0.158 (inactive)
CC(C)C[C@@H]1NC(=O)[C@H]2C[C@@H](C(=O)NCCCCCCN)[C@@H](c3ccc(O)cc3)N2C1=O | -0.145 | 0.106 | -0.766 | -0.495 | -0.953 | 0.414 | -0.217 (inactive) | -0.279 | 0.861 | -0.939 (inactive)
C=CCOC(=O)[C@@H]1[C@H]2C(=O)O[C@H](c3ccccc3)[C@H](c3ccccc3)N2[C@H](c2ccc(OCCOC(=O)[C@@H]3C[C@@H]4C(=O)N5CCC[C@H]5C(=O)N4[C@@H]3c3ccc(O)cc3)cc2)[C@@]12C(=O)Nc1ccc(I)cc12 | 1.87 | 1.24 | 0.502 | -0.573 | 0.278 | -1.6 | 0.231 (inactive) | -0.752 | -1.25 | -0.248 (inactive)
C=C(C)C1C(=C)CN([C@H](CO)c2ccccc2)C1=O (stereo not given in full) | -0.488 | 0.783 | -0.764 | 0.0188 | -2.01 | -0.113 | 0.113 (inactive) | -0.175 | -0.761 | 1.02 (inactive)
[N-]=[N+]=Nc1ccccc1C[C@@]1(C(=O)NCCN2CCOCC2)N=C(c2ccc(OCCCO)cc2)O[C@@H]1c1ccccc1 | 0.189 | -0.455 | 0.357 | -0.511 | -0.905 | 2.55 | 0.248 (inactive) | -0.293 | -1.35 | -0.524 (inactive)
